According to PubChem BioAssay AID624404 (Broad Institute, 2012):
Out of some 1,800 compounds screened, about 710 (39%) were called active. About 28% were inconclusive and are not listed.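 How the source made its calls: active means luciferase signal rise whose fitted curve crosses a set activity limit at or below the top valid tested dose; inconclusive means flat fit with 30 to 70% rise, or poor fit; inactive means signal falling, flat within 30%, or crossing above top dose.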 Not all results are given here. Measured potencies and affinities stand elsewhere.

test: reporter signal increase, D54 LucT cells – cell-based, luminescence, cherry pick, counter-screen for N-linked glycosylation inhibitor project, dose response (AID 624404); settings: D54 LucT luciferase reporter counterscreen, 24 h; series mostly up to 19.5 µM

Compound | outcome
CCN1/C(=C/c2sc(-c3ccccc3C)c[n+]2C)Sc2ccccc21 | inactive
O=C(CC1Sc2ccccc2NC1=O)NNc1cccc(Cl)c1Cl (stereo not given) | inactive
O=C(Cc1ccc(Cl)cc1)Nc1ccccc1N1CCN(C(=O)c2ccccc2)CC1 | inactive
CCOC(=O)c1c(NC(=O)CCl)sc(C(=O)N(CC)CC)c1C | inactive
CCOC(=O)c1c(NC(C)=O)sc2c1CCC(C=O)=C2Sc1ccccc1 | inactive
COc1ccc([N+](=O)[O-])cc1NC(=O)CCN1CCN(CCO)CC1 | inactive
CNC(=O)COC(=O)c1ccccc1C(=O)c1ccc(Cl)c([N+](=O)[O-])c1 | inactive
CCOC(=O)c1ccc(-n2cccc2/C=C2\NC(=O)NC2=O)cc1 | inactive
CCc1ccc(Oc2coc3cc(OCC(=O)Nc4cc(C)ccc4C)ccc3c2=O)cc1 | inactive
COc1cc(C2=NOC(C(=O)NCc3ccc(F)cc3)C2)cc(OC)c1OC (stereo not given) | inactive
CN(C)S(=O)(=O)c1ccc(N2CCCC2)c(C(=O)Nc2nccs2)c1 | inactive
COc1cc(Nc2c3c(nc4ccccc24)CCC3)cc(OC)c1OC | inactive
CCOC(=O)c1[nH]c(C)c(C(=O)OCC(=O)NC(C)c2ccc(F)cc2)c1C (stereo not given) | inactive
CCOC(=O)c1[nH]c(COC(=O)CCOc2ccccc2OC)c(C(=O)OCC)c1C | inactive
CCOC(=O)c1nnc(-c2ccc(C)cc2)nc1Sc1ccccc1Cl | inactive
Cc1cc2c(=Cc3ccc(N(C)C)cc3)c3ccccc3n2[n+]1C | inactive
COc1cc(-c2nc3ccc(N4CCN(C)CC4)cc3[nH]2)cc(OC)c1OC | inactive
COc1ccc2c(-c3cc4ccc(OCc5ccc(F)cc5)cc4oc3=O)cc(=O)oc2c1 | inactive
CC1Cc2ccccc2N1C(=O)CSc1nn2c(=O)c(C(C)(C)C)nnc2s1 (stereo not given) | inactive
C#CC(=O)CC1(CN(Cc2ccccc2)C(=O)OC(C)(C)C)CCCCC1 | inactive
COc1ccc(Cl)cc1NC(=O)CN(C)CC(=O)Nc1cc(OC)c(OC)c(OC)c1 | inactive
CCC12CCC3c4ccc(O)cc4CCC3C1CC(O)C2O (stereo not given) | inactive

Compound | outcome
O=C(c1cccc([N+](=O)[O-])c1)N1CCN(c2cccc(Cl)c2)CC1 | inactive
c1ccc(-c2n[nH]c(-c3ccccc3)c2-c2nc3ccccc3[nH]2)cc1 | inactive
c1ccc(-n2nnnc2-c2cccc3ccccc23)cc1 | inactive
COc1ccc(NC(=O)CSc2c3c(nc4ccccc24)CCCC3)c(OC)c1 | inactive
CN(C)c1ccc(-c2ccnc3c2CC(C)(C(=O)NCc2ccccc2)O3)cc1 (stereo not given) | inactive
O=C(N/N=C/c1ccc2c(c1)OCO2)c1sc2cc(Cl)ccc2c1Cl | inactive
CCOC(=O)/C=C/C(=O)Nc1ccc(S(=O)(=O)N(C)c2ccccc2)cc1 | inactive
COc1ccc(OC)c(/C=C/c2ccc3cccc(O)c3n2)c1 | inactive
O=C(COc1ccc(/C=N/NC(=O)c2cc3ccccc3o2)cc1Cl)Nc1ccccc1 | inactive
O=C(O)CCC/C=C\C[C@@H]1[C@@H](/C=C/[C@@H](O)COc2cccc(Cl)c2)[C@H](O)C[C@@H]1O | inactive
CCOc1ccc(C2c3cc(OC)c(OC)cc3CC(=O)N2c2ccc(OC)cc2)cc1 (stereo not given) | inactive
COc1cc2c(cc1OC)C(c1ccccc1)N(C(=O)CCl)CC2 (stereo not given) | inactive
COc1ccc(CCn2c(=N)c(C(=O)NC3CCCC3)cc3c(=O)n4ccccc4nc32)cc1OC | inactive
Cn1cnc([N+](=O)[O-])c1Oc1ccc2ccccc2c1 | inactive
COc1ccc(/C=C/C(=O)c2ccc3c4c(cccc24)CC3)cc1OC | inactive
COc1cc(/C=C2/CCC/C(=C\c3cc(O)c(OC)c(Cl)c3)C2=O)cc(Cl)c1O | inactive
C=CCn1c(SCC(=O)c2[nH]c(C)c(C(=O)OC)c2C)nc2scc(-c3ccc(OC)c(OC)c3)c2c1=O | inactive
Cc1cc(NC(=O)CSc2nc(C3CC3)nc3sc(C)c(C)c23)no1 | inactive
CCOc1ccc(NC(=O)C(=O)NCCN2CCN(S(=O)(=O)c3ccc(C)cc3)CC2)cc1 | inactive
CN(C)CCCN1C(=O)c2cccc3c(Br)ccc(c23)C1=O | inactive
Cc1cccc(N2CCN(C(=O)c3ccncc3)CC2)c1C | inactive
Cc1nn(C(C)(C)C)c(OC(=O)c2ccc3c(c2)OCO3)c1Sc1ccccc1 | inactive

Compound | outcome
c1ccc2cc3c(NCCN4CCOCC4)ccnc3cc2c1 | inactive
c1ccc(-c2cc(NCCN3CCCCC3)c3ccccc3n2)cc1 | inactive
CCOC(=O)Nc1c2ccccc2nc2ccccc12 | inactive
Cc1cccc2c(N)c3c(nc12)N(C)CC3 | inactive
Cc1cc(C)nc(/N=C(\N)Nc2ccc(OCc3ccccc3)cc2)n1 | inactive
COc1cc2c(C(=O)N3CCN(c4cccc(Cl)c4)CC3)cn(C)c(=O)c2cc1OC | inactive
Cc1ccc(S(=O)(=O)Cc2ccc(C(=O)N3CCN(c4cccc(C)c4C)CC3)o2)cc1 | inactive
COc1ccc(NC(=O)C2(C)Cc3c(-c4cccc(NC(C)=O)c4)ccnc3O2)cn1 (stereo not given) | inactive
CC1(C(=O)NCC2CC2)Cc2c(-c3cccc(C(F)(F)F)c3)ccnc2O1 (stereo not given) | inactive
CC(=O)Nc1cccc(-c2ccnc3c2CC(C)(C(=O)NCc2ccco2)O3)c1 (stereo not given) | inactive
CC(=O)Nc1cccc(-c2ccnc3c2CC(C)(C(=O)Nc2cccc(C(C)=O)c2)O3)c1 (stereo not given) | inactive
COc1ccc(C2=NOC(C(=O)NCc3ccc(F)cc3)C2)cc1OC (stereo not given) | inactive
COC(=O)CNC(c1ccccc1Cl)c1cc(Br)ccc1NC(=O)CCN1CCOCC1 (stereo not given) | inactive
Cc1cc(-n2c(C)cc(C(=O)CCl)c2C)no1 | inactive
CCN(CC)S(=O)(=O)c1cc(NC(=O)Cn2ncc(Cl)c(Cl)c2=O)ccc1C | inactive
O=C(C[C@@H]1C[C@H]2c3cc(NC(=O)c4cccnc4)ccc3O[C@H]2[C@H](CO)O1)NCc1ccc(Oc2ccccc2)cc1 | inactive
COc1ccc(Nc2nc(N)c(C(=O)c3ccc(F)cc3)s2)cc1 | inactive
Cn1cnc(Sc2ncnc3nc[nH]c23)c1[N+](=O)[O-] | inactive
O=C(Nc1cccc(-c2nc3ncccc3o2)c1)c1sc2ccccc2c1Cl | inactive
COc1ccc(-c2cc3ccccc3oc2=O)cc1NC(=S)NC(=O)c1ccc2c(c1)OCCO2 | inactive
COc1ccccc1OCC(=O)N/N=C/C=C/c1ccc([N+](=O)[O-])o1 | inactive
